Tb PYK inh = blocks Trypanosoma brucei pyruvate kinase. Q57TT1. actives 0.12% (n = 410,000). TbPYK enzyme, Kinase-Glo Plus ATP luminescence, 45 min. Potency, µM (highest dose often 76.8 µM), for the others: at the top dose activity, negative = inhibition, hits mostly inhibitors; further: potency means the concentration at half of the fitted maximal effect; on the % scale 0 is the no-effect control and ±100 the full control effect; nearly all actives have a fitted effect of over 50% in size
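Assay buffer: 50 mM TEA pH 7.2, 100 mM KCl, 10 mM MgCl2, 0.05% BSA, 0.01% Tween-20. Pyruvate kinase from T. brucei plus substrate met compound, then ADP (130 uM final). Luminescence was read post 45 min RT.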
Shiga inhibitor = inhibitors of Shiga toxin in Vero cells; Vero cells, Shiga toxin protein synthesis inhibition reporter; inhibition, % at 38.7 µM; actives 9.2% (n = 290,000); in the data active means inhibition mostly above about 28%, no sharp cut-off; inactive means mostly below about 43%; further: 0% is about no effect
FBPA Giardia inh = inhibitors of Giardia lamblia fructose-1,6-bisphosphate aldolase; A8B2U2; purified Giardia FBPA; Potency, µM (highest dose often 59.6 µM), without a hit: top-dose activity, negative = inhibition, usual class: inhibitors; actives 0.71% (n = 290,000); AID 2451; further: potency means the concentration at half of the fitted maximal effect; on the % scale 0 is the no-effect control and ±100 the full control effect; nearly all actives have a fitted effect of over 55% in size
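40 nM FBPA preincubated 10 min at RT with compound (up to 57.5 uM final), then substrate plus GAPDH/TPI/NAD/arsenate coupling and diaphorase/resazurin added. Fluorescence read after 20 min at RT, 525/598 nm.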
CHX counter = affects cycloheximide protein synthesis inhibition readout, counter-screen; actives 12% (n = 300,000); max response, %; AID 2314; cell reporter, cycloheximide protein synthesis inhibition counterscreen; in the data active means max response mostly above about 13%, no sharp cut-off; inactive means mostly below about 14%; further: read at 38.3 µM for the half of the compounds with a filed dose; 0% is about no effect
LmPK inhibitor = inhibitors of Leishmania mexicana pyruvate kinase. AID 1721. actives 0.37% (n = 290,000). Potency, µM (highest dose often 57.5 µM), for inactives: top-dose activity change, negative = inhibition, most hits filed as inhibitors. purified LmPK, Kinase-Glo ATP luminescence, 1 h; further: potency means the concentration at half of the fitted maximal effect; on the % scale 0 is the no-effect control and ±100 the full control effect
Target sequence (Q27686 whole entry, looked up): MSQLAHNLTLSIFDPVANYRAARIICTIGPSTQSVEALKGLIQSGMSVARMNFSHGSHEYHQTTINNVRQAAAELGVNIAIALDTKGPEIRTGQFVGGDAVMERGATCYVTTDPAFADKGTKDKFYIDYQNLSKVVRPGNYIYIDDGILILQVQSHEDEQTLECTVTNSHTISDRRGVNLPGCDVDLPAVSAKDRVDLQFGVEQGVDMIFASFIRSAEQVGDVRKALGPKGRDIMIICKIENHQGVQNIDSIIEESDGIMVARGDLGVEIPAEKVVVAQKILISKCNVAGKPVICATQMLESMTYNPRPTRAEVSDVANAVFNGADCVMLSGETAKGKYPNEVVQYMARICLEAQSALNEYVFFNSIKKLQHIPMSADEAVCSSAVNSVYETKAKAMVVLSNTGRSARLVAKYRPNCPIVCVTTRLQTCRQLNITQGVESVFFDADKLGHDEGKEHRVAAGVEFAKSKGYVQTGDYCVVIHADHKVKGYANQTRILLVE
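Purified LmPK (0.1 nM) with 0.5 mM PEP and 0.1 mM ADP in imidazole buffer pH 7.2 with MgCl2/KCl, 1 h at room temperature. ATP formed was read by luciferase luminescence and normalized to no-enzyme and uninhibited controls.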
Sm TGR block = blocks Schistosoma mansoni thioredoxin glutathione reductase; actives 3% (n = 360,000); Q962Y6; AID 485364; Potency, µM (doses to about 114 µM), without a hit: at the top dose activity change, negative = inhibition, usual class: inhibitors; purified TGR, DTNB reduction, TNB absorbance 405 nm; further: potency means the concentration at half of the fitted maximal effect; on the % scale 0 is the no-effect control and ±100 the full control effect; nearly all actives have a fitted effect of over 60% in size
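TGR 20 nM + NADPH 100 uM (dispensed conc.), cpd preinc 15 min RT; start with NADPH (500 uM addition) then DTNB (15 mM addition). Kinetic TNB absorbance, 405 nm filter. Four-parameter Hill fit across titration.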
Starred values were filed as active, the others as inactive; ? = inconclusive; nt = not tested or not shown; [ ] = remark or other dose. Only a selection was taken, and hits are over-represented in it overall. Unless noted, the call rests on the fitted dose curve; in most records, active means well fitted curve in the direction sought with a large enough effect; inconclusive means small, poorly fitted or top-dose-only effect, or another doubt; inactive means no such curve, though single readings can be large; an effect the other way counts as inactive or inconclusive.

SMILES	Tb PYK inh	Shiga inhibitor	FBPA Giardia inh	CHX counter	LmPK inhibitor	Sm TGR block
CCn1c(SCC(=O)NCCCN2CCCC2=O)nnc1-c1cccc(C)c1	-3.9%	nt	nt	nt	nt	-0.4%
COc1cc2c(cc1NCc1ccccn1)oc1ccccc12	-4.3%	33.0*	?	11.4	1.0%	2.9%
COc1ccc(C)cc1S(=O)(=O)NC1CC1	0.9%	nt	0.5%	3.3	-1.4%	4.7%
COc1ccc2c(c1OC)C(=O)OC2Nc1nc(-c2cc3ccccc3oc2=O)cs1 (configuration not stated)	-20.0%	68.0*	2.1%	58.6*	22.4µM*	-22.7%
C=CCN(CC=C)C(=O)C1CCN(Cc2ccc(OCc3ccccc3)cc2)CC1	19.3%	nt	?	18.5*	3.2%	-30.0%
Cc1ccc2nc(-c3cccnc3)oc2c1	-3.8%	130.8*	-2.1%	47.5*	?	10.6%
Cc1cccc(C(=O)Nc2ccccc2C(=O)OCC(=O)Nc2ccc(C#N)cc2)c1	1.8%	54.5*	0.0%	46.2*	1.5%	0.2%
CCc1ccc(NCc2cc3ccc(OC)cc3n(CC(=O)Nc3c(C)cc(C)cc3C)c2=O)cc1	0.1%	nt	nt	nt	nt	-0.3%
COc1ccccc1NC(=O)CN(C)S(=O)(=O)c1ccc2c(c1)c(=O)n(C)c(=O)n2C	-4.5%	nt	nt	nt	nt	-3.8%
O=C(C1CCN(Cc2ccc(OCc3ccccc3)cc2)CC1)N1CCCC1	25.3%	38.3	-16.2%	26.9*	-6.5%	-4.4%
NS(=O)(=O)c1ccc(CNC(=O)CNC(=O)c2ccc(F)cc2)cc1	-2.8%	67.8*	1.6%	14.9*	-4.9%	6.0%
O=C(O)c1ccccc1C(=O)Nc1ccc(-n2ccc(C(F)(F)F)n2)cc1	8.1%	1.6	2.3%	-1.7	-5.5%	16.6%
Cn1c(=O)c(-c2ccc(F)c(F)c2)nc2cncnc21	nt	nt	1.0%	nt	nt	nt
O=C(COC(=O)c1ccc2ccccc2c1O)NCC(F)(F)F	1.6%	69.3*	-3.7%	22.3*	-2.7%	5.1%
CCOc1ccccc1C(=O)N(Cc1ccc(N(C)C)cc1)CC1CCCO1 (configuration not stated)	-6.8%	nt	nt	nt	nt	-0.2%
Cn1nc(C2CC2)cc1NC(=O)C1(C)CCN1C(=O)CC(c1ccccc1)c1ccccc1 (configuration not stated)	-6.6%	nt	nt	nt	nt	nt
COC(=O)c1ccc(CSc2nc3ccccc3c(=O)n2Cc2ccco2)o1	-9.4%	17.5	2.1%	15.9*	-4.4%	?
O=C(COc1ccccc1Br)Nc1ccc2c(c1)OCCCO2	0.0%	65.6*	0.3%	46.7*	6.2%	-4.5%
COc1ccc(-c2nc3ccccc3o2)cc1NC(=O)c1ccc(OCC(C)C)cc1	-1.9%	nt	nt	nt	nt	-2.2%
O=C(CCCn1c(=O)c2cccn2c2ccc(F)cc21)NCc1ccc(Cl)cc1	-3.8%	nt	nt	nt	nt	-1.8%
CC(NC(=O)C1CCN(C(=O)c2ccc(-n3ccc4ccccc43)s2)CC1)c1ccccc1 (configuration not stated)	-2.0%	nt	nt	nt	nt	-7.8%
COc1cc(OC)cc(C(=O)Nc2nc3ccccc3[nH]2)c1	-2.5%	128.6*	3.2%	58.7*	-1.8%	-8.8%
C/C(=N\NC(=O)COc1ccc(C(C)(C)C)cc1)c1ccc2c(c1)OCCO2	4.7%	28.1	-8.1%	8.9	-1.4%	-1.4%
O=C1C2C3C=CC(CNS(=O)(=O)c4ccccc4)(O3)C2C(=O)N1c1ccc(Cl)cc1 (configuration not stated)	-10.4%	1.4	0.7%	9.2	-7.3%	3.98µM*
Cc1ccc(NC(=O)CCc2c(C)nc3cc(-c4ccccc4)nn3c2C)cc1F	-1.0%	nt	nt	nt	nt	-8.3%
SMILES	Tb PYK inh	Shiga inhibitor	FBPA Giardia inh	CHX counter	LmPK inhibitor	Sm TGR block
COc1ccnc(Nc2ccc(C)c(C)c2)c1C#N	-3.6%	14.7	-4.7%	4.2	-2.4%	3.3%
COc1cccc(C=C(C(C)=O)C(=O)c2ccccc2)c1	-2.3%	nt	nt	nt	nt	nt
Cc1ccc(OCC(=O)N/N=C/c2ccco2)cc1	-9.7%	22.0	3.5%	8.6	-2.2%	-14.0%
CC(C)(C)c1ccc(NC(=S)NCc2cccs2)cc1	0.6%	54.2	0.1%	22.8*	6.5%	-1.4%
COc1ccc(CNC(=O)CCS(=O)(=O)c2cccc3nonc23)cc1	-5.9%	-14.3	-10.9%	-2.5	0.5%	12.6µM*
Cc1ccc(C(=O)NCCN2CCNC2=O)cc1	-0.4%	58.3*	4.8%	27.8*	3.9%	14.9%
CN1CCN(c2ncc3nc(CCc4ccccc4)c(=O)n(C)c3n2)CC1	nt	nt	0.1%	nt	nt	nt
COc1ccc(C(=O)Nc2ccccc2C(=O)O)cc1Cl	-4.0%	65.6*	-21.4%	27.4*	?	4.7%
C/C(Cc1ccccc1)=N\NC(=O)c1ccc(F)cc1	-3.8%	44.0	25.5%	26.4*	-2.3%	-11.1%
O=C(c1cc(COc2cccc(C(F)(F)F)c2)on1)N1C[C@@H]2CCC[C@H]1C2	-9.6%	77.3*	nt	33.6*	-0.9%	7.9%
COc1ccc(-c2cc(C(=O)NC(Cc3cc4ccccc4[nH]3)C(=O)O)c(C)o2)cc1OC (configuration not stated)	-20.9%	49.5*	4.8%	33.0*	5.3%	?
COc1ccc(C(=O)N=c2sc3cc(Cl)ccc3n2C)cc1	1.6%	nt	nt	nt	nt	-4.1%
Cc1ccc(CNC(=O)NCc2ccccc2)cc1	1.0%	149.0*	2.6%	25.7*	0.8%	2.3%
FC(F)(F)c1ccc(/C=N/N2CCN(Cc3ccccc3)CC2)cc1	1.9%	1.4	-0.4%	8.3	2.9%	8.3%
O=C(Nc1nncs1)C1CC(=O)N(CCc2ccc(F)cc2)C1 (configuration not stated)	-14.8%	-3.6	4.6%	1.4	0.1%	84.6%
CCCCN(C(=O)c1ccccc1Br)C(c1ccc(OC)cc1)c1nc2ccccc2[nH]1 (configuration not stated)	0.3%	nt	nt	nt	nt	nt
CC(=O)c1cccc(NC(=O)c2noc3c2CC(C)CC3)c1 (configuration not stated)	-3.0%	nt	nt	nt	nt	0.0%
CC1CCCCC1NC(=S)Nc1ccc(Cl)cc1Cl (configuration not stated)	-7.5%	31.4*	-4.0%	11.8	-3.9%	-3.9%
CN(C)C(Cc1ccc(C#N)cc1)C(=O)c1ccccc1 (configuration not stated)	-5.6%	31.8	0.0%	29.5*	-1.0%	-3.0%
CCN1C(=O)/C(=C\c2ccc(-c3cccc(C(=O)OC)c3)o2)SC1=Nc1ccc(C(=O)O)cc1	nt	-4.5	0.7%	-3.6	7.3%	-10.2%
COC(=O)c1ccc(CSc2nc(C)nc3sc(C)c(C)c23)o1	2.0%	-14.0	0.0%	-1.1	1.0%	100µM*
Cc1cccc2sc(NC(=O)CSCc3ccccc3)nc12	-2.7%	62.4	1.4%	18.1*	2.5%	5.0%
C(=NOCc1ccccc1)c1ccccn1	-5.5%	nt	nt	nt	nt	nt

Screens from PubChem.
